Bioassay records deposited in PubChem BioAssay by National Center for Advancing Translational Sciences (NCATS).
HT1080-NT tox = kills 2HG-producing HT-1080-NT fibrosarcoma cells | AID 686970 | 360,000 tested, 1.6% active | Potency, µM (highest dose often 46.1 µM), actives largely listed as cytotoxic | HT-1080-NT fibrosarcoma viability, CellTiter-Glo ATP luminescence, 48 h;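 also: NT is the 2HG producing partner of a matched IDH1 knockdown line; nearly all actives have a fitted effect of over 55% in size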
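HT-1080-NT fibrosarcoma cells (2HG-overproducing), 750 cells/well in RPMI with 5% FBS, dosed after 2 h and incubated 48 h at 37C. CellTiter-Glo luminescence normalized to DMSO and no-cell wells; concentration-response curves fitted and classed.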
KB-V1 cytotox = KB-V1 MDR subline cytotoxicity; KB-V1 MDR cells viability, CellTiter-Glo, 72 h; Potency, µM (highest dose often 46.1 µM), actives largely listed as cytotoxic; 400,000 tested, 3.4% active; AID 1347076; also: nearly all actives have a fitted effect of over 60% in size
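In this primary screen, KB-V1 cells overexpressing P-gp are incubated with library compounds (lowest to highest concentration) for 72 h at 37 degrees C before a luminescent ATP viability read.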
HT1080 IDH1KD tx = toxicity to HT-1080 IDH1 knockdown cells (counter line). Potency, µM (top dose mostly 46.1 µM), most hits filed as cytotoxic. 360,000 tested, 2% active. AID 686971. HT-1080 IDH1 knockdown viability, ATP luminescence, 48 h
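Viability of IDH1-knockdown HT-1080 fibrosarcoma cells was assessed by CellTiter-Glo after 48 h at 37 °C with titrated compound; concentration-effect curves were classified by fit quality and response size.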
DT40 TDP1 CPT = DT40-hTDP1 cell growth loss with CPT; chicken DT40 Tdp1-/-;hTDP1 cells + 20 nM CPT, ATP luminescence, 48 h; Potency, µM (doses to about 46.2 µM), actives largely listed as inhibitors; 420,000 tested, 12% active; also: nearly all actives have a fitted effect of over 55% in size
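Chicken DT40 Tdp1-/- cells complemented with human TDP1, 400 cells/well, exposed to compounds plus 20 nM camptothecin for at least 48 h at 37 C; viability read as ATP content by CellTiter-Glo luminescence.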
TDP1 cell noCPT = qHTS for Inhibitors of human tyrosyl-DNA phosphodiesterase 1 (TDP1): qHTS in cells in absence of CPT. 420,000 tested, 15% active. DT40 Tdp1-/- hTDP1 cells, no CPT, ATP luminescence, 48 h. AID 686978, 2013. Potency, µM (series often up to 46.2 µM), most hits filed as inhibitors; also: nearly all actives have a fitted effect of over 55% in size
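Seeded 400 DT40-hTDP1 cells/well (vehicle DMSO, no 20 nM CPT); pinned compounds; ≥48 hr at 37 °C; CellTiter-Glo luminescence as viability measure.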
KB-3-1 tox = kills parental KB-3-1 adenocarcinoma cells; KB-3-1 viability, CellTiter-Glo ATP luminescence, 72 h; Potency, µM (titrated, usually from 46.1 µM), hits mostly cytotoxic; 400,000 tested, 1.4% active; AID 1347075; also: nearly all actives have a fitted effect of over 60% in size
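KB-3-1 parental drug-naive adenocarcinoma cells in DMEM/10% FBS, incubated 72 h at 37 C with pin-transferred compounds across a concentration series. Viability by CellTiter-Glo luminescence; concentration-response curves fitted after normalization.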
Hits are given with their value; - = inactive; ? = inconclusive; . = no result shown; [ ] = remark or other dose. This is a sample that favours compounds with a hit; in the whole collection about 19% have one here. Calls follow the shape of the dose curve; as a rule, active = well fitted curve in the direction sought with a large enough effect; inconclusive = small, poorly fitted or top-dose-only effect, or another doubt; inactive = no such curve, though single readings can be large; an effect the other way counts as inactive or inconclusive.

SMILES	HT1080-NT tox	KB-V1 cytotox	HT1080 IDH1KD tx	DT40 TDP1 CPT	TDP1 cell noCPT	KB-3-1 tox
O=C(/C=C/c1ccccc1Cl)N(Cc1ccc(Cl)cc1)C1CCS(=O)(=O)C1 (configuration not stated)	-	?	?	?	?	-
COc1ccc(C(c2nnnn2C2CCCC2)N2CCN(c3ccccc3)CC2)cc1 (configuration not stated)	-	?	-	?	?	-
COc1ccc(OC)c(CNc2ccc3c(c2)CCC3)c1	-	-	-	?	16µM	-
CC(C)CCn1c(-c2nonc2N)nc2ccccc21	?	-	?	13µM	?	-
COc1ccc(CN2CCN(C3CCSCC3)CC2CCO)c(C)c1C (configuration not stated)	-	-	-	18µM	16µM	-
Clc1ccc(-c2noc(CN(Cc3ccccn3)CC3CCCO3)n2)cc1 (configuration not stated)	-	?	-	?	16.4µM	-
CC(=O)c1c(C)[nH]c(C(=O)Nc2cccc(C)c2C)c1C	-	-	-	-	-	-
CCOc1ccccc1C(=O)N(Cc1ccc(N(C)C)cc1)Cc1ccco1	.	.	.	?	16µM	.
Cc1ccc(C(=O)N/N=C/c2ccc([N+](=O)[O-])s2)cc1	?	?	?	8.2µM	7.31µM	-
CC(=O)Nc1nc2c(s1)CCc1ccccc1-2	-	?	-	-	-	-
COc1cc([C@@H]2c3cc4c(cc3[C@@H](O[C@@H]3O[C@@H]5CO[C@@H](C)O[C@H]5[C@H](O)[C@H]3O)[C@H]3COC(=O)[C@H]23)OCO4)cc(OC)c1O	-	-	?	0.16µM	0.16µM	16µM
CC(=O)N1CCN(C(=O)COc2ccc3oc4c(c3c2)CCCC4)CC1	-	-	-	-	-	-
Cc1ccc(C)c(N2CCN(C(=O)C(Cc3ccccc3)n3cccc3)CC2)c1 (configuration not stated)	?	?	-	23µM	23µM	?
C=CCn1c(SCCOc2ccccc2)nnc1C(C)NC(=O)c1ccccc1 (configuration not stated)	-	?	-	?	-	-
CC(C)CC(=O)Nc1ccccc1OCc1cc(=O)n2ccccc2n1	.	.	.	?	-	.
CC(=O)Nc1cccc(-c2csc(C(NC(C)=O)c3ccc(F)c(F)c3)n2)c1 (configuration not stated)	-	-	-	-	-	-
CCOC(=O)CNC(c1ccccc1)c1cc(Br)ccc1NC(=O)c1cccc(Cl)c1 (configuration not stated)	.	?	.	?	23µM	-
CCOc1cc(OCC)cc(C(=O)N2CCC[C@@H]2C(=O)N2CCC[C@@H]2C(=O)NCc2ccccc2Cl)c1	-	-	-	-	-	-
CCOc1ccc(Oc2ccccc2NC(=O)C2=COCCO2)cc1	-	?	-	16.4µM	?	-
CC(=O)N[C@H]1[C@H]([C@H](O)[C@H](O)CO)OC(C(=O)O)=C[C@@H]1N=C(N)N	.	.	.	-	-	.
Cc1cc(C)cc(NC(=O)N2CCN(C(=O)c3nsc4ccccc34)CC2)c1	.	-	.	?	?	-
CCc1ccc(-n2c(N3CCN(c4cccc(Cl)c4)CC3)nc3ccccc3c2=O)cc1	.	.	.	6.5µM	8.2µM	.
COc1cc(NC(=O)c2sc3nc4n(c(=O)c3c2C)CCCCC4)cc(OC)c1OC	.	-	.	?	?	-
O=C(NCC1CCC2(CCN(Cc3cccc4cccnc34)CC2)O1)c1ccco1 (configuration not stated)	.	.	.	-	-	.
COc1ccc(CN2CCC(C(=O)NC(c3ccc4c(c3)OCO4)c3ccccn3)CC2)cc1 (configuration not stated)	-	-	-	-	-	-
SMILES	HT1080-NT tox	KB-V1 cytotox	HT1080 IDH1KD tx	DT40 TDP1 CPT	TDP1 cell noCPT	KB-3-1 tox
c1nc(C2CCCCC2)cc2cc3c(cc12)OCO3	-	-	-	?	20.6µM	-
CCCCCCN1CCN(C2CN(C3CCCCC3)S(=O)(=O)C2)CC1 (configuration not stated)	-	-	-	16µM	?	-
Cc1nc2cnc(N3CCNCC3)nc2n(-c2ccccc2)c1=O	.	.	.	-	-	.
Cc1ccc(S(=O)(=O)NCCCN(C)C)cc1	-	-	-	-	-	-
Cc1cc(C)n2nc(-c3cccnc3)nc2n1	-	?	-	-	-	-
CCCCOc1ccc(/C=C/C(=O)OCC(=O)N2CC(=O)Nc3ccccc32)cc1OCC	-	?	?	?	?	-
CCOc1c(Cl)cc(C(=O)N(Cc2ccc(N(C)C)cc2)Cc2ccco2)cc1Cl	.	.	.	23µM	13µM	.
Cc1c(C(=O)NCc2ccc3c(c2)OCO3)sc(=O)n1Cc1ccc(S(=O)(=O)N(C)C)cc1	-	2.9µM	?	?	16µM	?
O=C(CSc1nnc(CNC(=O)c2c(F)cccc2F)o1)NCc1ccc2c(c1)OCO2	-	-	-	-	-	-
O=C(Cn1cc(SCc2c(F)cccc2Cl)c2ccccc21)N1CCCC1	.	.	.	?	7.3µM	.
CCOc1ccccc1NC(=O)C(OC(=O)c1ccc(CC)cc1)c1ccccc1 (configuration not stated)	-	-	-	16µM	?	?
Cc1nc(NC(=O)c2cccc(-c3cc4ccccc4oc3=O)c2)ccc1Br	-	?	-	-	?	?
O=C(CC(SCCO)c1ccc2c(c1)OCO2)c1ccco1 (configuration not stated)	-	-	-	20.6µM	18.4µM	-
CC(C)(C)C1(O)CC(C(F)(F)F)=NN1C(=O)CCc1ccccc1 (configuration not stated)	-	-	-	-	-	-
Cc1cc(NC(=O)CCN2C(=O)c3ccccc3C2=O)no1	-	-	-	-	-	-
CSc1nc(N2CCOCC2)c2sccc2n1	-	-	-	-	?	-
O=C(C[C@H]1C/C=C\C[C@H](Cc2ccc(F)cc2)C(=O)O[C@@H](c2ccccc2)CNC1=O)N[C@@H](CO)Cc1ccccc1	-	?	-	21µM	12µM	-
C[C@]12CCC3C(CC[C@H]4CCCC[C@]34C)C1CC[C@@]2(O)CNCCO (some centres not stated)	?	?	-	13µM	?	-
COc1ccc(N(CC(=O)Nc2ccc(OC)c(OC)c2)S(=O)(=O)c2ccccc2)cc1Cl	-	-	-	?	?	-
COc1cccc(CCNC(=O)CCc2nnc(Cc3cc(OC)ccc3OC)o2)c1	-	-	-	-	-	-
COc1ccc(CCN2CC(C(=O)N(C)Cc3ccccn3)CCC2=O)cc1 (configuration not stated)	-	-	-	-	-	-
Cc1cc(N2CCN(C)CC2)nc2ccc(NC(=S)N3CCN(c4ccc(Cl)cc4)CC3)cc12	?	-	?	9.2µM	?	-
CCCSc1nc2sc3c(c2c(=O)[nH]1)CC(C)CC3 (configuration not stated)	-	-	-	?	16µM	-
